# Assays:
# [1] = target: T1, Muscle, skeletal receptor tyrosine-protein kinase (Homo sapiens) (UniProt O15146); conditions: at 1 µM;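 further: reported value is the mean percent inhibition of MuSK kinase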
# T1 sequence (whole entry): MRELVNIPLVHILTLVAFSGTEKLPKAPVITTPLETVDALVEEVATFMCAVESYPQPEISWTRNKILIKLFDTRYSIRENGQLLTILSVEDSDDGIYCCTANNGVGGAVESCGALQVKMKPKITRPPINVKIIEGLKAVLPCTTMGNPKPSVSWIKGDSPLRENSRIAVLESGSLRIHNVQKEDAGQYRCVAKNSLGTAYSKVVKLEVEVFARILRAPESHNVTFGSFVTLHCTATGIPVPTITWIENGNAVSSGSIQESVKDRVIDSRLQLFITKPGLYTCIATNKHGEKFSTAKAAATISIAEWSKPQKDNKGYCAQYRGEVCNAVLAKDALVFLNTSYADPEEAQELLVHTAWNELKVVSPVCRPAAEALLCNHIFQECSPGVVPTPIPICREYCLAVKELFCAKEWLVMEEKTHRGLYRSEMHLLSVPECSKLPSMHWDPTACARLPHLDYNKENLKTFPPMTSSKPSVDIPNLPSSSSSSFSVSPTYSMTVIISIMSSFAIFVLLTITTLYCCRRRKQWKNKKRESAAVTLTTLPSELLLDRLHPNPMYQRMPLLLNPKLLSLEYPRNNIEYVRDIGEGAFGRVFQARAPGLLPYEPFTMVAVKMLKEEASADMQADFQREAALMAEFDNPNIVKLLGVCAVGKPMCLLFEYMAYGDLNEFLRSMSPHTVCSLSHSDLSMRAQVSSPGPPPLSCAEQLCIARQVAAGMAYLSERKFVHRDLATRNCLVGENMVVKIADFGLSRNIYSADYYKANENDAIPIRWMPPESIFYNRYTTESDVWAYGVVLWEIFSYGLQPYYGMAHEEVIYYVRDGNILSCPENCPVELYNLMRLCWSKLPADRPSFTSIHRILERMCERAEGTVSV
# [2] = target: Platelet-derived growth factor receptor alpha (Homo sapiens) (UniProt P16234); conditions: at 0.1 µM
# [3] = target: Platelet-derived growth factor receptor alpha (Homo sapiens) (UniProt P16234); conditions: at 1 µM
# [4] = test system: Platelet-derived growth factor receptor alpha (Homo sapiens), P16234 [D842V]; conditions: at 0.1 µM
# [5] = test system: Platelet-derived growth factor receptor alpha (Homo sapiens), P16234 [D842V]; conditions: at 1 µM
# [6] = test system: Platelet-derived growth factor receptor alpha (Homo sapiens), P16234 [T674I]; conditions: at 0.1 µM
# [7] = test system: Platelet-derived growth factor receptor alpha (Homo sapiens), P16234 [T674I]; conditions: at 1 µM
# [8] = test system: Platelet-derived growth factor receptor alpha (Homo sapiens), P16234 [V561D]; conditions: at 0.1 µM
# [9] = test system: Platelet-derived growth factor receptor alpha (Homo sapiens), P16234 [V561D]; conditions: at 1 µM
# [10] = target: Platelet-derived growth factor receptor beta (Homo sapiens) (UniProt P09619); conditions: at 0.1 µM
# [11] = target: Platelet-derived growth factor receptor beta (Homo sapiens) (UniProt P09619); conditions: at 1 µM
# [12] = target: Tyrosine-protein kinase FRK (Homo sapiens) (UniProt P42685); conditions: at 0.1 µM
# [13] = target: Tyrosine-protein kinase FRK (Homo sapiens) (UniProt P42685); conditions: at 1 µM
# [14] = target: Protein-tyrosine kinase 2-beta (Homo sapiens) (UniProt Q14289); conditions: at 0.1 µM
# [15] = target: Protein-tyrosine kinase 2-beta (Homo sapiens) (UniProt Q14289); conditions: at 1 µM
# [16] = target: Proto-oncogene tyrosine-protein kinase receptor Ret (Homo sapiens) (UniProt P07949); conditions: at 0.1 µM
# [17] = target: Proto-oncogene tyrosine-protein kinase receptor Ret (Homo sapiens) (UniProt P07949); conditions: at 1 µM
# [18] = test system: Proto-oncogene tyrosine-protein kinase receptor Ret (Homo sapiens), P07949 [V804L]; conditions: at 0.1 µM
# [19] = test system: Proto-oncogene tyrosine-protein kinase receptor Ret (Homo sapiens), P07949 [V804L]; conditions: at 1 µM
# [20] = test system: Proto-oncogene tyrosine-protein kinase receptor Ret (Homo sapiens), P07949 [Y791F]; conditions: at 0.1 µM
# Proto-oncogene tyrosine-protein kinase receptor Ret (Homo sapiens), P07949 [Y791F], sequence (P07949 whole entry Y791F): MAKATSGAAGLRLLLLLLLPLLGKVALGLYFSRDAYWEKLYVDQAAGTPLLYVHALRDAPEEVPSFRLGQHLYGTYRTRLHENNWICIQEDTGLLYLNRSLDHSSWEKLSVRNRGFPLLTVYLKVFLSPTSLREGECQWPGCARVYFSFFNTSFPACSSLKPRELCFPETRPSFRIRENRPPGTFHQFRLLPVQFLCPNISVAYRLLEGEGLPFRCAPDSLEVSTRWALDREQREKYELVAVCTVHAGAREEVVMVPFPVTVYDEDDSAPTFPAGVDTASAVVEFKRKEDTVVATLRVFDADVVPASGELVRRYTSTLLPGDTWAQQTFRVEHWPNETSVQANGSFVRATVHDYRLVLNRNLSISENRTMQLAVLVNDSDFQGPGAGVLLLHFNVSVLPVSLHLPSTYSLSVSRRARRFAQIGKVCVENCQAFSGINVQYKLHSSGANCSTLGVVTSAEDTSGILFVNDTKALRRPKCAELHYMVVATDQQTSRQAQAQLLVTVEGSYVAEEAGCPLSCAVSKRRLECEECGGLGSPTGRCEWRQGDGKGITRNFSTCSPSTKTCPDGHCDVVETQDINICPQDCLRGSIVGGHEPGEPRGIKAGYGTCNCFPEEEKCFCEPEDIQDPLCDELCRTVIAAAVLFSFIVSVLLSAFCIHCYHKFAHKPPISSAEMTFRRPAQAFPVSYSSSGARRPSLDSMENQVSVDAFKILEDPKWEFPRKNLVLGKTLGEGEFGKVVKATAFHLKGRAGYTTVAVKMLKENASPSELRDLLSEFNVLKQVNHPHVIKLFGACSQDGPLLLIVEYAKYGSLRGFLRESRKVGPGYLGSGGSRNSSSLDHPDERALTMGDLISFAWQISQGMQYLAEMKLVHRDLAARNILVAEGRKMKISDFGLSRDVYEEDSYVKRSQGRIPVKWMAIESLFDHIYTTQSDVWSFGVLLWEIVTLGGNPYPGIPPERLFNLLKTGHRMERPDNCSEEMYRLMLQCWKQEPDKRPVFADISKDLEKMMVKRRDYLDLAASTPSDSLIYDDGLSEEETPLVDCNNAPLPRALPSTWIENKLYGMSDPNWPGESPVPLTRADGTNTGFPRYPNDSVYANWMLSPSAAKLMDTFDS
# Protein-tyrosine kinase 2-beta (Homo sapiens), sequence (Q14289 whole entry, looked up): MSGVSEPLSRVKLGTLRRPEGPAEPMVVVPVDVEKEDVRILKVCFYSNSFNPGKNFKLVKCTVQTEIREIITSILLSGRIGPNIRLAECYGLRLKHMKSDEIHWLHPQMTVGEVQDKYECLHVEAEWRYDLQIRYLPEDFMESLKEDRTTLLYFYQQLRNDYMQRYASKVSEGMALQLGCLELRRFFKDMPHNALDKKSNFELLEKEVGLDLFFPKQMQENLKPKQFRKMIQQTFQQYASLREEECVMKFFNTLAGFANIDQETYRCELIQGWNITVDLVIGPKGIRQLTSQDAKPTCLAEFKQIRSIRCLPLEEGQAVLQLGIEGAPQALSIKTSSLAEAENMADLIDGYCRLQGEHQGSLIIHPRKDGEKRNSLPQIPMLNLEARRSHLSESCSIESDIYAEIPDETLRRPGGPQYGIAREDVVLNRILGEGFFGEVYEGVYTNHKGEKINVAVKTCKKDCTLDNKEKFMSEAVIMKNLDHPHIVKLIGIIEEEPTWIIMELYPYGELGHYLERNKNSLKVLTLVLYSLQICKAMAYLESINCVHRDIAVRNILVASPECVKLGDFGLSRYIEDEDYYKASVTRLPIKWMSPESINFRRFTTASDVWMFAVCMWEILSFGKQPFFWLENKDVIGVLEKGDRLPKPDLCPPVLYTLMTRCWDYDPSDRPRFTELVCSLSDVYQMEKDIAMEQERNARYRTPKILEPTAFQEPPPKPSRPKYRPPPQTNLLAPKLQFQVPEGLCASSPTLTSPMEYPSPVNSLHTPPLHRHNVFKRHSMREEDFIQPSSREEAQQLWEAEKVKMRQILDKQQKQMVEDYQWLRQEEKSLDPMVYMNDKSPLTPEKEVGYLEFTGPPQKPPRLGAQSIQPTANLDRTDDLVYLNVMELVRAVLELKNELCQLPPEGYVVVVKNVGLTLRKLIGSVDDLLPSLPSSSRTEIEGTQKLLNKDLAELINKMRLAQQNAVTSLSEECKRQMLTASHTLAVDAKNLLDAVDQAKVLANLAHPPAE
# Tyrosine-protein kinase FRK (Homo sapiens), sequence (P42685 whole entry): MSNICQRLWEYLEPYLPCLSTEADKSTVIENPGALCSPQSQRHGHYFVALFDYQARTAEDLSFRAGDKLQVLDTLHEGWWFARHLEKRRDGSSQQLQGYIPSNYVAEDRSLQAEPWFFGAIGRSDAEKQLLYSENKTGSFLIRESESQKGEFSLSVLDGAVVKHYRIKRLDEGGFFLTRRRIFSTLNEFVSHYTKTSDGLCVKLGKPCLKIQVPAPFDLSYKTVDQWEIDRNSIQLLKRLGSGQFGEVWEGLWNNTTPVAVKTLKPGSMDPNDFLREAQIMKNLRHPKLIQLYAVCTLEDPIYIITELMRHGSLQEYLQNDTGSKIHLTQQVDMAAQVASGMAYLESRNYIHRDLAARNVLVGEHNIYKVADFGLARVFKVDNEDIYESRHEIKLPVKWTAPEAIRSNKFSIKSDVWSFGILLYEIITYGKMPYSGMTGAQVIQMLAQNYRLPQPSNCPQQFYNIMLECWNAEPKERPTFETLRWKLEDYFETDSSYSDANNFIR
# Platelet-derived growth factor receptor alpha (Homo sapiens), P16234 [D842V], sequence (P16234 whole entry D842V): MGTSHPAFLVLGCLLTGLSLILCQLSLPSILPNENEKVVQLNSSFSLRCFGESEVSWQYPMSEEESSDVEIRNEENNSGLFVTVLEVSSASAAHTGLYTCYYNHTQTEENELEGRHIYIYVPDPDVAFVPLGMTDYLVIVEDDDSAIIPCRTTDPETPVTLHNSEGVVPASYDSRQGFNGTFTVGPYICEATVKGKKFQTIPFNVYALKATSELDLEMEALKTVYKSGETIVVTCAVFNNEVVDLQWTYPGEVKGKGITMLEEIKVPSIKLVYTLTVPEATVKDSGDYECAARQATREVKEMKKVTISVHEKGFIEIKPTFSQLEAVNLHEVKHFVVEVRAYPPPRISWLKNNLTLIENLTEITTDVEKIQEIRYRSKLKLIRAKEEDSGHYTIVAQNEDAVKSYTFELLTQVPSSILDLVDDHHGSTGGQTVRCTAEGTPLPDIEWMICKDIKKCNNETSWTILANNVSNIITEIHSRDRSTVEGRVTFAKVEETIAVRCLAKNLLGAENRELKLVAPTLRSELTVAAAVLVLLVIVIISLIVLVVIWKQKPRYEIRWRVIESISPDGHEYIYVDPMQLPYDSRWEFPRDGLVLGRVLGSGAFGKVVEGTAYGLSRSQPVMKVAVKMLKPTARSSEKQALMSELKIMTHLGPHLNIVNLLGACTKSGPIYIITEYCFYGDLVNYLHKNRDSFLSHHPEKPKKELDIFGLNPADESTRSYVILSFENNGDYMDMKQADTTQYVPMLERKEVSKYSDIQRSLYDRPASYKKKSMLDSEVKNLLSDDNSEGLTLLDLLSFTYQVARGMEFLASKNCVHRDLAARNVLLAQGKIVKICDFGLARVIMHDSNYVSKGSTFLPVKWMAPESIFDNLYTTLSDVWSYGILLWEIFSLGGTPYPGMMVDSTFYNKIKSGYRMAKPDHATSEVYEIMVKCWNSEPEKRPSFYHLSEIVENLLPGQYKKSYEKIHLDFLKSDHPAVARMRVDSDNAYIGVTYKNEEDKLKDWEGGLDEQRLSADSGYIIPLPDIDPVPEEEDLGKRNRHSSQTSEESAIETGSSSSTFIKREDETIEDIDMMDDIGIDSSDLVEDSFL
# Proto-oncogene tyrosine-protein kinase receptor Ret (Homo sapiens), sequence (P07949 whole entry): as the sequence (P07949 whole entry Y791F) above, with F791Y counted along it
compound,measurement,setting,value
NS(=O)(=O)c1ccc(Nc2cc(-c3cccc(O)c3)n[nH]2)cc1,inhibition,[1],12.9%
same,inhibition,[2],16.7%
same,inhibition,[3],40.4%
same,inhibition,[4],4.21%
same,inhibition,[5],13.8%
same,inhibition,[6],12.8%
same,inhibition,[7],6.05%
same,inhibition,[8],17.7%
same,inhibition,[9],49%
same,inhibition,[10],9.08%
same,inhibition,[11],26.1%
same,inhibition,[12],0.88%
same,inhibition,[13],2.04%
same,inhibition,[14],10.7%
same,inhibition,[15],12.3%
same,inhibition,[16],6.46%
same,inhibition,[17],15.5%
same,inhibition,[18],9.69%
same,inhibition,[19],21.3%
same,inhibition,[20],13.4%
Nc1nccc(-c2c(-c3ccc(F)cc3)ncn2CCCN2CCOCC2)n1,inhibition,[1],3.99%
same,inhibition,[2],4.62%
same,inhibition,[3],14.7%
same,inhibition,[4],1.96%
same,inhibition,[5],6.03%
same,inhibition,[6],6.08%
same,inhibition,[7],7.81%
same,inhibition,[8],3.07%
same,inhibition,[9],8.56%
same,inhibition,[10],3.65%
same,inhibition,[11],11.8%
same,inhibition,[12],1.5%
same,inhibition,[13],1.08%
same,inhibition,[14],9.24%
same,inhibition,[15],8.65%
same,inhibition,[16],4.75%
same,inhibition,[17],5.26%
same,inhibition,[18],1.67%
same,inhibition,[19],4.72%
same,inhibition,[20],2.28%
CCOc1nccc2c1nc(-c1nonc1N)n2CC,inhibition,[1],8.7%
same,inhibition,[2],11.7%
same,inhibition,[3],19.1%
same,inhibition,[4],1.89%
same,inhibition,[5],6.37%
same,inhibition,[6],10.8%
same,inhibition,[7],9.83%
same,inhibition,[8],6.37%
same,inhibition,[9],5.39%
same,inhibition,[10],7.89%
same,inhibition,[11],20.2%
same,inhibition,[12],1.66%
same,inhibition,[13],-0.64%
same,inhibition,[14],5.11%
same,inhibition,[15],7.29%
same,inhibition,[16],5.47%
same,inhibition,[17],12.3%
same,inhibition,[18],8.5%
same,inhibition,[19],20.2%
same,inhibition,[20],9.76%
NS(=O)(=O)c1ccc(-c2cc3ccncc3cc2OCc2ccccc2)cc1,inhibition,[1],0.07%
same,inhibition,[2],8.15%
same,inhibition,[3],13.2%
same,inhibition,[4],0.32%
same,inhibition,[5],4.83%
same,inhibition,[6],3.46%
same,inhibition,[7],9.33%
same,inhibition,[8],3.67%
same,inhibition,[9],6.32%
same,inhibition,[10],3.66%
same,inhibition,[11],8.53%
same,inhibition,[12],2%
same,inhibition,[13],1.07%
same,inhibition,[14],7.81%
same,inhibition,[15],13.4%
same,inhibition,[16],2.04%
same,inhibition,[17],8.69%
same,inhibition,[18],2.23%
same,inhibition,[19],5.47%
same,inhibition,[20],5.72%
CCCN1CCCC(c2ccc(Nc3nc(Nc4cc(F)ccc4C(N)=O)c4cc[nH]c4n3)c(OC)c2)C1 (configuration not stated),inhibition,[1],12.2%
same,inhibition,[2],10.1%
same,inhibition,[3],38.3%
same,inhibition,[4],8.12%
same,inhibition,[5],39.9%
same,inhibition,[6],5.49%
same,inhibition,[7],8.24%
same,inhibition,[8],6.86%
same,inhibition,[9],33.1%
same,inhibition,[10],6.16%
same,inhibition,[11],32.2%
same,inhibition,[12],7.2%
same,inhibition,[13],20.5%
same,inhibition,[14],96%
same,inhibition,[15],97.7%
same,inhibition,[16],8.63%
same,inhibition,[17],20.9%
same,inhibition,[18],10.1%
same,inhibition,[19],41.6%
same,inhibition,[20],8.67%
Cc1nc(-c2ccccc2)n2nc(NCCCN3CCOCC3)ncc12,inhibition,[1],5.56%
same,inhibition,[2],3.35%
same,inhibition,[3],9.81%
same,inhibition,[4],0.64%
same,inhibition,[5],6.14%
same,inhibition,[6],3%
same,inhibition,[7],5.5%
same,inhibition,[8],2.27%
same,inhibition,[9],3.3%
same,inhibition,[10],1.99%
same,inhibition,[11],5.95%
same,inhibition,[12],3.57%
same,inhibition,[13],2.61%
same,inhibition,[14],1.99%
same,inhibition,[15],10.1%
same,inhibition,[16],0.76%
same,inhibition,[17],6.88%
same,inhibition,[18],2.64%
same,inhibition,[19],7.97%
same,inhibition,[20],4.35%
CS(=O)(=O)Nc1cccc(-c2ccc3c(NC(=O)C4CC4)n[nH]c3c2)c1,inhibition,[1],3.16%
same,inhibition,[2],3.7%
same,inhibition,[3],13.2%
same,inhibition,[4],4.33%
same,inhibition,[5],8.89%
same,inhibition,[6],0.91%
same,inhibition,[7],-1.66%
same,inhibition,[8],1.13%
same,inhibition,[9],6.51%
same,inhibition,[10],-2.19%
same,inhibition,[11],7.8%
same,inhibition,[12],0.86%
same,inhibition,[13],0.42%
same,inhibition,[14],2.77%
same,inhibition,[15],3.01%
same,inhibition,[16],-0.07%
same,inhibition,[17],15.4%
same,inhibition,[18],-3.08%
same,inhibition,[19],-1.31%
same,inhibition,[20],1.94%
COc1cc2ncnc(Nc3ccc4c(cnn4Cc4ccccc4)c3)c2cc1OC,inhibition,[1],2.89%
same,inhibition,[2],9.97%
same,inhibition,[3],36.9%
same,inhibition,[4],4%
same,inhibition,[5],7.42%
same,inhibition,[6],4.73%
same,inhibition,[7],17%
same,inhibition,[8],6.36%
same,inhibition,[9],23.3%
same,inhibition,[10],3.39%
same,inhibition,[11],6.26%
same,inhibition,[12],1.94%
same,inhibition,[13],6.16%
same,inhibition,[14],6.05%
same,inhibition,[15],9.57%
same,inhibition,[16],8.77%
same,inhibition,[17],28.6%
same,inhibition,[18],3.73%
same,inhibition,[19],9.3%
same,inhibition,[20],9.71%
N#Cc1c(NC(=O)c2ccccc2F)sc2c1CCCC2,inhibition,[1],1.48%
same,inhibition,[2],1.47%
same,inhibition,[3],5.27%
same,inhibition,[4],1.43%
same,inhibition,[5],3.35%
same,inhibition,[6],1.66%
same,inhibition,[7],4.03%
same,inhibition,[8],2.72%
same,inhibition,[9],3.24%
same,inhibition,[10],1.07%
same,inhibition,[11],3.62%
same,inhibition,[12],-0.85%
same,inhibition,[13],-1.09%
same,inhibition,[15],-8.67%
same,inhibition,[16],-2%
same,inhibition,[17],3.21%
same,inhibition,[18],0.24%
same,inhibition,[19],2.29%
same,inhibition,[20],-0.3%
COC(=O)Nc1nc2cc(Oc3ccc(NC(=O)Nc4cccc(Br)c4)cc3)ccc2[nH]1,inhibition,[1],49.3%
same,inhibition,[2],75.2%
same,inhibition,[3],87.4%
same,inhibition,[4],5.64%
same,inhibition,[5],13.8%
same,inhibition,[6],83.8%
same,inhibition,[7],98.1%
same,inhibition,[8],84%
same,inhibition,[9],94.6%
same,inhibition,[10],17.4%
same,inhibition,[11],35.9%
same,inhibition,[12],2.82%
same,inhibition,[13],1.12%
same,inhibition,[14],5.36%
same,inhibition,[15],9.53%
same,inhibition,[16],69.7%
same,inhibition,[17],80.6%
same,inhibition,[18],37.5%
same,inhibition,[19],66.5%
same,inhibition,[20],66.4%
N#Cc1cccc(Nc2nccc(-c3cnn4ncccc34)n2)c1,inhibition,[1],24.6%
same,inhibition,[2],16.3%
same,inhibition,[3],52.5%
same,inhibition,[4],10.5%
same,inhibition,[5],48.8%
same,inhibition,[6],15.7%
same,inhibition,[7],60.5%
same,inhibition,[8],23.3%
same,inhibition,[9],59.9%
same,inhibition,[10],27.2%
same,inhibition,[11],65.1%
same,inhibition,[12],5.2%
same,inhibition,[13],16%
same,inhibition,[14],21.6%
same,inhibition,[15],71%
same,inhibition,[16],8.71%
same,inhibition,[17],37.4%
same,inhibition,[18],6.87%
same,inhibition,[19],43.8%
same,inhibition,[20],7.91%
O=C1Nc2ccc(-c3cccnc3)cc2C1=Cc1cc(Br)c(O)c(Br)c1,inhibition,[1],5.67%
same,inhibition,[2],10.2%
same,inhibition,[3],20.2%
same,inhibition,[4],4.65%
same,inhibition,[5],12.5%
same,inhibition,[6],5.16%
same,inhibition,[7],5.71%
same,inhibition,[8],5.57%
same,inhibition,[9],23.6%
same,inhibition,[10],1.45%
same,inhibition,[12],1.84%
same,inhibition,[13],5.49%
same,inhibition,[14],9.77%
same,inhibition,[15],9.16%
same,inhibition,[16],-0.83%
same,inhibition,[17],7.95%
same,inhibition,[18],2.79%
same,inhibition,[19],16.2%
same,inhibition,[20],8.02%
FC(F)(F)c1ccc(-c2nn3ncccc3c2-c2ccnc(Nc3ccc4c(c3)OCCO4)n2)cc1,inhibition,[1],15%
same,inhibition,[2],9.5%
same,inhibition,[3],19.5%
same,inhibition,[4],1.06%
same,inhibition,[5],5.73%
same,inhibition,[7],5.8%
same,inhibition,[8],6.7%
same,inhibition,[9],11.7%
same,inhibition,[10],9.78%
same,inhibition,[11],17.4%
same,inhibition,[12],1.38%
same,inhibition,[13],2.35%
same,inhibition,[14],2.83%
same,inhibition,[15],1.96%
same,inhibition,[16],8.08%
same,inhibition,[17],29.2%
same,inhibition,[18],9.12%
same,inhibition,[19],14.3%
same,inhibition,[20],8.67%

# — ChEMBL document CHEMBL1961873, “Compounds: GSK PKIS; Assays: Nanosyn kinase panel” (2012)
